Results filed as inconclusive are left out. Where a call stands in place of a potency, no number is given. The source made the active and inactive calls. Calls come from the whole dose curve; as a rule, active = well fitted curve in the direction sought with a large enough effect; inconclusive = small, poorly fitted or top-dose-only effect, or another doubt; inactive = no such curve, though single readings can be large; an effect the other way counts as inactive or inconclusive.

Sequence of Arylsulfatase A (Homo sapiens) (P15289 whole entry, looked up): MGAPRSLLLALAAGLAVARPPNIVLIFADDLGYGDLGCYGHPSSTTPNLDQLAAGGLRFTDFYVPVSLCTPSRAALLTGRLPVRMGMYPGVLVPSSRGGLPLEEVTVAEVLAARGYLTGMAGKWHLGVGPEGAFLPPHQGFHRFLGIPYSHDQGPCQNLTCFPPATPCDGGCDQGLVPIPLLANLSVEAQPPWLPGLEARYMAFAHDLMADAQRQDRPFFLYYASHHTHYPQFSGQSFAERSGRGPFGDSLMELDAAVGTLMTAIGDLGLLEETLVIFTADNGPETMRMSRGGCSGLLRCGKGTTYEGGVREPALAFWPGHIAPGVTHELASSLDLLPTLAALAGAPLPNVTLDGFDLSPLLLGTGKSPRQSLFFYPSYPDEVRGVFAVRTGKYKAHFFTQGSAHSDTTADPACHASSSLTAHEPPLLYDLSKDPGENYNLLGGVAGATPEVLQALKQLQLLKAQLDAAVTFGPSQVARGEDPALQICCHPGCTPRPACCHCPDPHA

Tested on in the first assay: not listed separately
The assay can be described thus: qHTS for small molecule inhibitors of Yes1 kinase: Counter Assay (AID 686950).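 Note: no kinase present so only ADP-Glo detection of a fixed ADP amount is tested; luminescence from ADP-Glo reporting ADP in a fixed ATP and ADP mixture.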 As to conditions: series mostly up to 76.9 µM. The method, boiled down: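 No kinase present; 0.08 mM ATP + 0.02 mM ADP in 50 mM Tris pH 7.5, 10 mM MgCl2, 150 mM NaCl, 1 mM DTT; 20 min compound preincubation, 60 min RT, ADP-Glo luminescence, normalized to ATP/ADP (max) and ATP-only (min).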
(In general: Quantitative high-throughput screening tests each substance at several concentrations.)
On to `CC(O)(CS(=O)(=O)c1ccc(F)cc1)C(=O)Nc1ccc(C#N)c(C(F)(F)F)c1` (stereo unspecified), for which the compound was classed as inactive. In the case of `CN(C)CCN(C)CCc1ccc(Cl)c(Cl)c1`, the result was inactive. On to `Cn1cc(C2=C(c3cn(C4CCN(Cc5ccccn5)CC4)c4ccccc34)C(=O)NC2=O)c2ccccc21`, for which the call was inactive. Take `CC1=C2C[C@@H]3[C@@H](CC=C4C[C@@H](O)CC[C@@]43C)[C@@H]2CC[C@]12O[C@H]1C[C@H](C)CN[C@H]1[C@H]2C`: the compound was called inactive. For the compound `COC[C@H]1OC(=O)c2coc3c2[C@@]1(C)C1=C(C3=O)C2CCC(=O)[C@@]2(C)C[C@H]1OC(C)=O` (stereo partly specified), the outcome was inactive. In the case of `C[C@]12CCC(=O)C(O)=C1CC[C@@H]1[C@@H]2CC[C@]2(C)C(=O)CC[C@@H]12`, the call was inactive. Turning to `O=C(O)C(=O)c1cn(Cc2ccccc2)c2ccc(-c3ccc(OC(F)(F)F)cc3)cc12`, the compound was called inactive. With `C[C@@H]1[C@@H](C(=O)C[C@H]2O[C@@H]3O[C@]4(C)CC[C@@H]5[C@H](C)CC[C@@H]([C@H]2C)[C@@]35OO4)O[C@@H]2O[C@]3(C)CC[C@H]4[C@H](C)CC[C@@H]1[C@@]24OO3`, the compound was called inactive. Take `CNC(=O)N1N=C(c2ccc(N)cc2)c2cc3c(cc2CC1C)OCO3` (stereo unspecified): the result was inactive. With `Cc1cc(SCc2sc(-c3ccc(C(F)(F)F)c(F)c3)nc2C)ccc1OCC(=O)O`, the compound was classed as inactive. For the compound `CNC(=O)c1ccc(N2C(=S)N(c3ccc(C#N)c(C(F)(F)F)c3)C(=O)C23CCC3)cc1F`, the call was inactive. Regarding `CCCCC/C=C\C/C=C\C/C=C\C/C=C\CCCC(=O)NC1CC1`, the outcome was inactive.

For `Cc1sc2c(c1C)C(c1ccc(Cl)cc1)=N[C@@H](CC(=O)OC(C)(C)C)c1nnc(C)n1-2`, the result was inactive. With `COC1(CS(=O)c2ccccc2)CCN(CCc2c[nH]c3ccc(F)cc23)CC1` (stereo unspecified), the call was inactive. Turning to `C[C@@H]1[C@@H](CC(C[C@H]2O[C@@H]3O[C@]4(C)CC[C@@H]5[C@H](C)CC[C@@H]([C@H]2C)[C@@]35OO4)C[S+](=O)([O-])c2ccc(COC(=O)N(C)C)cc2)O[C@@H]2O[C@]3(C)CC[C@H]4[C@H](C)CC[C@@H]1[C@@]24OO3` (stereo partly specified), the compound was called inactive.

Turning to `Cn1c(CCCC(=O)O)nc2cc(N(CCCl)CCCl)ccc21`, the call was inactive. As for `COc1ccc(C(=O)c2c(C)n(CCN3CCOCC3)c3ccccc23)cc1`, the outcome was inactive.

A further assay addresses Arylsulfatase A (Homo sapiens) (UniProt P15289). The assay can be described thus: qHTS screen for enhancers of Arylsulfatase A (ASA1): LOPAC Validation Assay (AID 720538). Note: potency is the fitted concentration of half-maximal effect. As to conditions: ASA enzyme activity, LOPAC qHTS enhancer assay; series mostly up to 57.5 µM. The procedure, abridged:
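Enhancer assay in patient-derived MLD fibroblasts carrying ASA-I179S: 48 h compound exposure at 37 C, then 14 h room-temperature pNCS turnover (0.5 mM final) in lysis buffer. Read by fluorescence at 525/598 nm after NaOH stop.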
On to `c1ccc(C2CC2)c(OCC2=NCCN2)c1`, for which the Potency entry was “inactive”.

As to `CCCN1CCC[C@@H]2Cc3nc(N)ncc3C[C@H]21`, the Potency entry is “inactive”. On to `C[C@]12CC[C@@H]3c4ccc(O)cc4C[C@@H](CCCCCCCCCS(=O)CCCC(F)(F)C(F)(F)F)[C@H]3[C@@H]1CC[C@@H]2O` (stereo partly specified), for which the Potency result was “inactive”.

Take `CNCCC(Oc1ccc(C(F)(F)F)cc1)c1ccccc1` (stereo unspecified): the Potency entry was “inactive”.

With `Cc1cc2c(C(C)C)c(O)c(O)c(C=O)c2c(O)c1-c1c(C)cc2c(C(C)C)c(O)c(O)c(C=O)c2c1O`, the Potency was 19 µM (active). On to `CNCC(O)c1ccc(O)cc1` (stereo unspecified), for which the Potency entry is “inactive”.

For `Cc1ccc(S(=O)(=O)N[C@@H](CCCCN)C(=O)CCl)cc1`, the Potency is 3.01 µM (active). Take `COC[C@H]1OC(=O)c2coc3c2[C@@]1(C)C1=C(C3=O)C2CCC(=O)[C@@]2(C)C[C@H]1OC(C)=O` (stereo partly specified): the Potency entry was “inactive”. With `C[C@]12CCC(=O)C(O)=C1CC[C@@H]1[C@@H]2CC[C@]2(C)C(=O)CC[C@@H]12`, the Potency entry is “inactive”. Take `CCC1(C2=NCCN2)Cc2ccccc2O1` (stereo unspecified): the Potency entry was “inactive”. In the case of `C[C@@H]1O[C@@H](O[C@H]2C[C@@H](O)[C@]3(CO)[C@H]4[C@H](O)C[C@]5(C)[C@@H](C6=CC(=O)OC6)CC[C@]5(O)[C@@H]4CC[C@]3(O)C2)[C@H](O)[C@H](O)[C@H]1O`, the Potency result is “inactive”.

With `CC(CCc1ccccc1)NC(C)C(O)c1ccc(O)cc1` (stereo unspecified), the Potency entry is “inactive”.

Consider `CC(C)=CCOc1c2occc2cc2ccc(=O)oc12`, for which the Potency result is “inactive”. Same read-out and setting: with `CCCC(C)(COC(N)=O)COC(=O)NC(C)C` (stereo unspecified) the entry was “inactive”. The same measure, in the same setting: for `C=C(C)[C@H]1Cc2c(ccc3c2O[C@@H]2COc4cc(OC)c(OC)cc4[C@@H]2C3=O)O1` the value was “inactive”. Turning to `NCC(O)c1ccc(O)cc1` (stereo unspecified), the Potency entry was “inactive”. `Nc1ccncc1`: the Potency result is “inactive”. Regarding `CC[C@@H](CO)NC(=O)[C@@H]1C=C2c3cccc4[nH]cc(c34)C[C@H]2N(C)C1`, the Potency entry is “inactive”.

Tested on in another assay: not listed separately
In words: qHTS for Activators of Parkin Expression: LOPAC Validation Assay (NLuc Reporter) (AID 720572). The note with it: Parkin promoter NanoLuc reporter cells, luminescence, percent of positive control, DMSO as zero; series mostly up to 46.1 µM. The procedure, abridged: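 NLuc signal, read 10 min after reagent and following a prior FLuc read, is normalized to DMSO (0) and positive controls (100%). Cells: neuronal Parkin-promoter coincidence reporter line; compounds tested 7-point, 24 h, 37 C, 5% CO2.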
`c1ccc(C2CC2)c(OCC2=NCCN2)c1`: the call was inactive.

On to `CCCN1CCC[C@@H]2Cc3nc(N)ncc3C[C@H]21`, for which the result was inactive. For the compound `CNCC(O)c1ccc(O)cc1` (stereo unspecified), the outcome was inactive. Still for that read-out and setting: with `CC(O)(CS(=O)(=O)c1ccc(F)cc1)C(=O)Nc1ccc(C#N)c(C(F)(F)F)c1` (stereo unspecified) the entry was “inactive”; with `Cc1ccc(S(=O)(=O)N[C@@H](CCCCN)C(=O)CCl)cc1`, “inactive”; with `COC[C@H]1OC(=O)c2coc3c2[C@@]1(C)C1=C(C3=O)C2CCC(=O)[C@@]2(C)C[C@H]1OC(C)=O` (stereo partly specified), “inactive”. The same measure, in the same setting: for `C[C@]12CCC(=O)C(O)=C1CC[C@@H]1[C@@H]2CC[C@]2(C)C(=O)CC[C@@H]12` the value was “inactive”; for `CCC1(C2=NCCN2)Cc2ccccc2O1` (stereo unspecified), “inactive”. Take `C[C@@H]1O[C@@H](O[C@H]2C[C@@H](O)[C@]3(CO)[C@H]4[C@H](O)C[C@]5(C)[C@@H](C6=CC(=O)OC6)CC[C@]5(O)[C@@H]4CC[C@]3(O)C2)[C@H](O)[C@H](O)[C@H]1O`: the outcome was inactive. The same measure, in the same setting: with `CC(CCc1ccccc1)NC(C)C(O)c1ccc(O)cc1` (stereo unspecified) the entry was “inactive”; with `CC(C)=CCOc1c2occc2cc2ccc(=O)oc12`, “inactive”.

As for `CCCC(C)(COC(N)=O)COC(=O)NC(C)C` (stereo unspecified), the outcome was inactive. On to `C=C(C)[C@H]1Cc2c(ccc3c2O[C@@H]2COc4cc(OC)c(OC)cc4[C@@H]2C3=O)O1`, for which the call was inactive. Still for that read-out and setting: with `NCC(O)c1ccc(O)cc1` (stereo unspecified) the entry was “inactive”; with `Nc1ccncc1`, “inactive”; with `CC[C@@H](CO)NC(=O)[C@@H]1C=C2c3cccc4[nH]cc(c34)C[C@H]2N(C)C1`, “inactive”.

The record behind these values is PubChem BioAssay (NCATS).
